Measurements as given in PubChem BioAssay AID1117319 (Southern Research Institute, 2015).
Values joined by “and” are separate entries in the source; they are usually repeats but may differ in a detail not shown here. Identical values can stand only once. Screen size: about 260,000 compounds; about 1,500 (0.58%) were called active. Not shown: some 5% with an inconclusive outcome.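 Rule for the calls: active = inhibition above a set limit at one or more doses, reproduced on every date tested; inconclusive = results disagree between test dates, or hit never tested in dose response; inactive = the rest.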 A selection follows. Entries with a potency or affinity are not part of this list.

Target: Virion infectivity factor (Human immunodeficiency virus type 1 group M subtype B (isolate BH10)) + Virion infectivity factor (Human immunodeficiency virus type 1 group M subtype B (isolate BRU/LAI)) + Virion infectivity factor (Human immunodeficiency virus type 1 group M subtype B (isolate PCV12)) + Virion infectivity factor (Human immunodeficiency virus type 1 group M subtype B (isolate HXB2)) + DNA dC->dU-editing enzyme APOBEC-3G (Homo sapiens) (UniProt P69720+P69721+P69722+P69723+Q9HC16)
Assay: inhibitors of Vif binding to APOBEC3G peptide, primary screen, biochemical, TR-FRET, GST-Vif 1-94, biotin-A3G peptide, dose response retest (AID 1117319);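 note: Vif residues 1-94 fused to GST binding biotinylated APOBEC3G peptide 110-148; 0% = full assay without inhibitor and 100% = GST in place of GST-Vif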
Details: stronger effect = higher value

Compound | inhibition
COC(=O)c1cccc(COC(=O)c2ccc(N(C)C)cc2)c1 | -1.93% (inactive)
CC1CCCCN1C(=O)CSc1nc2ccccc2[nH]1 (stereo not drawn) | -5.81% (inactive)
CCOc1ccccc1/C=N/NC(=O)c1cccc(S(=O)(=O)N(CC)CC)c1 | -6.17% (inactive)
CCN(CC)S(=O)(=O)c1cccc(C(=O)N/N=C/c2cc(OC)c(O)c(OC)c2)c1 | 1.27% (inactive)
CCn1c(C)nc2cc(C(=O)N/N=C/c3ccccc3C)ccc21 | -5.98% (inactive)
CN(C)S(=O)(=O)c1cccc(NC(=S)N/N=C/c2cc(Br)ccc2O)c1 | 9.46% (inactive)
Cc1cccc(N/N=C/c2ccccc2O)c1 | 0.12% (inactive)
COc1ccc(O)c(/C=N/NC(=S)Nc2cccc(S(=O)(=O)N(C)C)c2)c1 | 12.6% (inactive)
CCn1c(C)nc2cc(C(=O)N/N=C/c3ccccc3)ccc21 | 4.16% (inactive)
Cc1cccc(N/N=C/c2ccncc2)c1 | 4.59% (inactive)
CS/C(=N\S(=O)(=O)c1ccc(N)cc1)NS(=O)(=O)c1cccs1 | 4.67% (inactive)
O=C(Nc1nnc(CCc2ccccc2)s1)c1ccco1 | -2.33% (inactive)
CSc1nnc(-c2cccc(C)c2)n1N | -5.45% (inactive)
CCOCCCn1c(=NC(=O)c2ccco2)c(C(=O)OCC)cc2c(=O)n3cccc(C)c3nc21 | 8.51% (inactive)
O=C(NCc1ccccc1)C1=C[C@H](C2CC2)C[C@H](OCCCCO)O1 | -0.51% (inactive)
CC1=C(C(=O)OCC2CCCO2)C(c2ccc(O)cc2)NC(=O)N1 (stereo not drawn) | 10.8% (inactive)
CCN(C(=O)c1cc2ccccc2o1)C12CC3CC(CC(C3)C1)C2 | -6.34% (inactive)
O=C(N/N=C/c1ccc(Br)o1)/C(=C/c1ccc([N+](=O)[O-])cc1)NC(=O)c1ccccc1 | 12.1% (inactive)
CN(C)c1ccc(/C=C(/NC(=O)c2ccccc2)C(=O)N/N=C/c2ccc([N+](=O)[O-])c(O)c2)cc1 | 15.2% (inactive) and -3.76% (inactive)
Cc1cc(=O)oc2cc(OCC(=O)OCC(=O)Nc3ccc4ccccc4c3)ccc12 | -10.1% (inactive)
Cn1nnnc1SCC(=O)N1c2ccccc2CCc2ccccc21 | 3.78% (inactive)
O=C(O)c1sc(C(=O)O)c(-c2ccccc2)c1-c1ccccc1 | 2.28% (inactive)
CC(C)(Oc1ccc(-c2ccco2)cc1)C(=O)O | 3.13% (inactive)
O=S(=O)(c1ccccc1)N1N=C(c2ccc(Cl)cc2)CC1c1ccco1 (stereo not drawn) | 4.42% (inactive)

Compound | inhibition
O=C(/C=C/c1ccccc1)Nn1cnnc1 | -6.05% (inactive)
NC(=O)Cc1ccc(C(=O)c2ccc(F)cc2)s1 | -4.28% (inactive)
Cc1ccccc1OCCC(=O)OCC(=O)NCCc1ccc(S(N)(=O)=O)cc1 | -1.77% (inactive)
CCOc1ccccc1C(=O)NCC(=O)NCCc1ccc(S(N)(=O)=O)cc1 | 0.59% (inactive)
COc1ccccc1C(=O)Nc1cccc(NC(C)=O)c1 | 12.4% (inactive)
Oc1ccc2oc3c(c2c1C=NCc1ccncc1)CCCC3 | 24.2% (inactive)
Cc1ccc(S(=O)(=O)N(C(=O)c2ccncc2)c2ccc3oc4c(c3c2)CCCC4)cc1[N+](=O)[O-] | -4.21% (inactive)
CCOc1ccccc1C(=O)N[C@H](C(=O)Nc1ccc(OC)c(S(=O)(=O)N2CCOCC2)c1)C(C)C | -13.1% (inactive)
O=C1OCCC1Sc1nnc(-c2cccnc2)n1-c1ccccc1F (stereo not drawn) | 5.98% (inactive)
CCOC(=O)N1CCN(Cc2nnc(-c3cccc(Br)c3)o2)CC1 | -4.74% (inactive)
Cc1ccc2cc(C#N)c(N3CCN(C)CC3)nc2c1 | 3.3% (inactive)
Cc1ccc2nc(N3CCN(C)CC3)c(C#N)cc2c1 | 1.03% (inactive)
Cn1c(N)c(C(=O)COC(=O)/C=C/c2ccccc2F)c(=O)n(C)c1=O | 0.83% (inactive)
C/C(=N\NC(=O)c1ccc([N+](=O)[O-])cc1)c1cc2ccccc2oc1=O | 13.4% (inactive)
COc1cccc(C(C)=NNc2ccc([N+](=O)[O-])cc2[N+](=O)[O-])c1OC | 0.32% (inactive)
Cc1cc(N/N=C/c2cccc(F)c2)nc(NCc2ccccc2)n1 | 4.51% (inactive)
Nc1cc(=O)nc(SCC(=O)NC2CCCCC2)n1-c1ccccc1 | -0.99% (inactive)
Cc1cccc(-n2c(N)cc(=O)nc2SC(C)C(=O)NC2CCCCC2)c1 (stereo not drawn) | -1.72% (inactive)
O=[N+]([O-])c1ccc(O)c(C2=NNC(c3ccccc3F)C2)c1 (stereo not drawn) | 13.2% (inactive)
O=C(N/N=C/c1cc2c(cc1Br)OCO2)c1ccccn1 | 7.07% (inactive)
O=C(O)c1ccc(S(=O)(=O)N2CCCCCCC2)cc1 | 1.86% (inactive)
O=C(O)c1ccc(S(=O)(=O)N2CCCCCC2)cc1 | 1.58% (inactive)
CC(C)(C)c1cc(NC(=O)COC(=O)C2CC2)n(-c2ccccc2)n1 | -5.93% (inactive)
COc1cc(OC)nc(NC(=O)CN2CCN(c3ccc(F)cc3)CC2)n1 | 4.2% (inactive)

Compound | inhibition
CC1=C(C(=O)OC(C)C)C(c2cccs2)C(C(=O)OC(C)C)=C(C)N1 | -3.55% (inactive)
CC(=O)C1=C(C)NC(=O)NC1c1cccs1 (stereo not drawn) | 7.19% (inactive)
COC(=O)c1ccc2c(=O)n(CC3CCCO3)c(SCC(=O)Nc3ccc(OC)cc3OC)nc2c1 (stereo not drawn) | -7.78% (inactive)
COc1ccc(C(=O)NC2CC3CCCC(C2)N3CC(C)C)cc1OC (stereo not drawn) | -7.52% (inactive)
CCCN1C2CCCC1CC(NC(=O)c1cc(OC)c(OC)c(OC)c1)C2 (stereo not drawn) | 9.1% (inactive)
Cc1noc(C)c1CSc1ncnc2sc3c(c12)CCC3 | -4.14% (inactive)
COc1ccc(/C(N)=N/OC(=O)c2ccco2)cc1 | -1.36% (inactive)
CCN1C(=O)c2ccccc2S(=O)c2ccc(C(=O)N3CCN(C(=O)c4ccco4)CC3)cc21 (stereo not drawn) | 1.84% (inactive)
O=C1c2ccccc2-c2c1cccc2C(=O)N1CCN(C(=O)c2ccco2)CC1 | 18.7% (inactive)
CCOC(=O)c1c(/N=C/c2cccc([N+](=O)[O-])c2O)sc2c1CCC2 | 27% (inactive)
CCCCn1cnc2c(SCc3ccc(Br)cc3)nc(N)nc21 | -11.3% (inactive)
CC(CC(C)C(=O)Nc1ccccc1C(C)(C)C)C(=O)O (stereo not drawn) | 5.47% (inactive)
CC(CN(C(N)=O)c1ccccc1O)C(=O)O (stereo not drawn) | 17.1% (inactive)
CCC1CCCCN1C(=O)COc1cc(=O)n(C)c2ccccc12 (stereo not drawn) | 1.25% (inactive)
O=C1c2cccc(NCCNCCO)c2C(=O)c2cccc(NCCNCCO)c21 | -16.1% (inactive)
O=C1c2cccc(O)c2C(=O)c2c(O)cccc21 | 23.8% (inactive)
COc1cccc(NC(=O)CN(C)C(=O)c2ccc(COc3ccccc3)o2)c1 | 10.4% (inactive)
O=C(CSc1ccc(-c2ccccc2)nn1)N1CCOCC1 | 8.48% (inactive)
COc1cc(/C=C2/SC(=NCc3ccccc3)N(Cc3ccccc3)C2=O)ccc1O | -3.52% (inactive)
COc1ccccc1N1CCN(C(=O)c2sc3nc(-c4ccccc4)cn3c2C)CC1 | -3.37% (inactive)
Cc1c(C(=O)N2CCN(c3ccc(F)cc3)CC2)sc2nc(-c3ccccc3)cn12 | -5.76% (inactive)
COc1cccc(/C=N/NC(=O)C(=O)NCc2ccco2)c1O | -4.26% (inactive)
CN(C)CCN=Cc1c(O)n(Cc2ccc3c(c2)OCO3)c(=O)c2ccccc12 | -11.8% (inactive)
CC(Sc1nc2sc3c(c2c(=O)n1-c1ccccc1)CCCC3)C(=O)O (stereo not drawn) | 17% (inactive)

Compound | inhibition
CCn1c(SCC(=O)O)nc2sc3c(c2c1=O)CCC3 | 32.7% (inactive)
C=CCSc1nc2sc3c(c2c(=O)n1CC)CCC3 | 6.31% (inactive)
CCn1c(SCC(N)=O)nc2sc3c(c2c1=O)CCCC3 | -2.97% (inactive)
CC1(C)CC(=O)C=C(c2n[nH]nc2C2CC2)C1 | 4.55% (inactive)
CCN(Cc1ccccc1)C(=O)c1cc(S(=O)(=O)N2CCOCC2)ccc1N1CCCC1 | 3.77% (inactive)
Cc1cc(Nc2ccc(Br)cc2)nc(-c2ccccc2O)n1 | -1.59% (inactive)
CC(=NCc1cccc(Cl)c1)c1nc(-c2ccco2)oc1O | 8.49% (inactive)
O=C(c1cccc(F)c1)N1CCCC(C(=O)N2CCCC2)C1 (stereo not drawn) | -3.84% (inactive)
O=C(Nc1ccc(Oc2ccccc2)cc1)c1ccc(Cn2c(=O)[nH]c3ccsc3c2=O)cc1 | -6.11% (inactive)
Cc1ccccc1NC(=O)CSc1n[nH]c(-c2ccco2)n1 | 9.51% (inactive)
Cc1cccc(C)c1NC(=O)CSc1nnc(-c2ccco2)n1N | -0.27% (inactive)
Cc1ccccc1NC(=O)CSc1nnc(-c2ccco2)n1N | -10.3% (inactive)
Cc1cccc(NC(=O)CSc2nnc(-c3ccco3)o2)c1C | -1.43% (inactive)
Cc1cccc(C)c1NC(=O)CSc1nc(-c2ccco2)cc(C(F)(F)F)n1 | -1.99% (inactive)
Cc1cccc(NC(=O)CSc2nnc(CNC(=O)c3ccco3)n2C)c1C | -5.41% (inactive)
CN(C)c1ccc(C(CNS(=O)(=O)c2cccc([N+](=O)[O-])c2)N2CCOCC2)cc1 (stereo not drawn) | -0.61% (inactive)
COc1ccc(CN(CC(=O)NCc2ccc(F)cc2)C(=O)c2ccco2)cc1 | -3.39% (inactive)
O=C(CSc1nnc(-c2cnccn2)n1Cc1ccco1)c1ccc2ccccc2c1 | 4.99% (inactive)
CCn1cc(C(=O)NCc2ccc3c(c2)OCO3)c(=O)c2cc(S(=O)(=O)N3CCOCC3)ccc21 | -9.22% (inactive) and 8.82% (inactive)
CCOc1ccc(C=NN2CCCCCC2)cc1OCC | -8.05% (inactive)
CCCCC12CN3CC(C)(CN(C1)C31C(=O)N(C)c3ccc(C)cc31)C2=O (stereo not drawn) | 3.69% (inactive)
